Source: PubChem BioAssay

Molecular target: Follistatin-related protein 3 (Homo sapiens) (UniProt O95633)
Assay: compounds binding follistatin-related protein 3 – biochemical, small-molecule microarray, 635 nm fluorescence, primary screen (AID 1105);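 note: score merges emission near 667 nm and signal to noise per printed spot across three slides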
Conditions: FSTL3 binding, higher = more signal

Sequence of Follistatin-related protein 3 (Homo sapiens) (O95633 whole entry, looked up): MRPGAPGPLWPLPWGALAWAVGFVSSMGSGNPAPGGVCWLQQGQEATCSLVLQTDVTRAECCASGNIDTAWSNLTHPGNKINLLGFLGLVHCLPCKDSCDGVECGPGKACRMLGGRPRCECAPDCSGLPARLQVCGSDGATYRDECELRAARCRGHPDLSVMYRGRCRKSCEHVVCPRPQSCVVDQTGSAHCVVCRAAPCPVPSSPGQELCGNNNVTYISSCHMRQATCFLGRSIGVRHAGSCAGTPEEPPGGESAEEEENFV

SMILES	composite z-score
COc1cc(NN2C(C(O)c3ccc(I)cc3)C=CC3C(=O)N(c4ccccc4)C(=O)C32)cc(OC)c1OC (stereo unspecified)	1.3
CN(C)CCCC[C@@H]1NC(=O)[C@@H]2C[C@H](C(=O)O)[C@H](c3cccc(OCCO)c3)N2C1=O	-0.306
CN1C(=O)C2C=CC(C(O)c3cc(C(F)(F)F)cc(C(F)(F)F)c3)N(Nc3ccccc3)C2C1=O (stereo unspecified)	-0.247
C=C(/C(=C/C[C@H](OC(=O)c1ccncc1)c1ccccc1OCCO)c1cnc2ccccc2c1)C(C)C	1.59
COC(=O)[C@@]1(Cc2ccccc2CN=[N+]=[N-])N=C(c2ccc(OCCCO)cc2)O[C@H]1c1ccccc1	-0.153
C=CCC(OC(C)=O)[C@@H]1[C@@H](N(Cc2cccc3ccccc23)C(=O)c2ccc(-c3ccccc3)cc2)c2cc(OCCCO)ccc2N1C(=O)c1ccc(-c2ccccc2)cc1 (stereo partly specified)	0.143
COC(=O)[C@@]1(Cc2ccc(F)cc2)[C@H]2c3cc(C(=O)N(C)C)n(Cc4c(CO)[nH]cc(C)c4=O)c3C[C@H]2CN1C(=O)c1ccccc1	-0.217
CN(C)C(=O)[C@]1(CCS(=O)(=O)c2ccccc2)N=C(c2ccc(OCCCO)cc2)O[C@@H]1c1ccccc1	0.552
CC(C)OC(=O)CC(=O)CC(O)c1ccc([N+](=O)[O-])cc1 (stereo unspecified)	0.198
CCN(CC)c1ccc(N2CC=CC34O[C@@H]5/C=C\CCC(C)OC(=O)C5[C@H]3C(=O)N(C(C)CO)[C@@H]4C2=O)cc1 (stereo partly specified)	-0.159
Cc1ccc(C(C)CC(O)C2C=CC3C(=O)N(c4ccccc4)C(=O)C3N2Nc2ccc(C#N)cc2)o1 (stereo unspecified)	0.913
Cc1ccc(F)cc1S(=O)(=O)N[C@@H]1CCN(Cc2cccc3[nH]ccc23)C1	1.36
O=C1C2C=CC(C(O)c3ccco3)N(Nc3ccccc3)C2C(=O)N1c1ccccc1 (stereo unspecified)	-0.713
CCOC(=O)C1=CCC(c2ccco2)N(S(=O)(=O)c2ccc(C)cc2)C1 (stereo unspecified)	1.22
O=C(NCCN1CCOCC1)[C@@H]1c2ccccc2C(=O)N(Cc2ccccc2)[C@H]1c1ccc(CO)cc1	-0.481
CCOC(=O)C1=C[C@@H](c2ccccc2)N(S(=O)(=O)c2ccc(C)cc2)[C@H]1c1ccccc1	-0.0021

SMILES	composite z-score
COCCOC(=O)N1C(=O)[C@@]2(c3cc(C#Cc4ccc(OC)cc4)ccc31)[C@H](c1ccc(OCCO)cc1)N1[C@H](c3ccccc3)[C@H](c3ccccc3)OC(=O)[C@H]1[C@@H]2C(=O)Nc1nc2ccccc2s1	0.805
[N-]=[N+]=Nc1ccccc1C[C@]1(C(=O)O)N=C(c2ccc(OCCCO)cc2)O[C@H]1c1ccccc1N=[N+]=[N-]	0.546
CC=CC(O)C1C=CC2C(=O)NC(=O)C2N1Nc1ccccn1 (stereo unspecified)	0.6
CCOC(=O)C1=C[C@@H](C(C)(C)C)N(S(=O)(=O)c2ccc(C)cc2)[C@H]1c1ccccc1	1.26
COC(=O)[C@@]1(Cc2ccc(F)cc2)[C@H]2c3cc(C(=O)N4CCCC4)n(CC4CC4)c3C[C@H]2CN1C(=O)c1ccccc1	0.466
CO[C@H]1O[C@H](CO)[C@@H](OC(=O)Nc2ccc(C#N)cc2)[C@@H]2OC(=O)[C@H](Cc3cccc(Br)c3)C/C=C/C[C@@H](Cc3cccc(Br)c3)C(=O)O[C@@H]12	0.707
COC(=O)[C@@]1(Cc2ccccc2)[C@H]2c3cc(C(=O)N(C)C)n(CCn4cc([N+](=O)[O-])nc4C)c3C[C@H]2CN1C(=O)c1ccccc1	0.444
Cc1ccc(N2C(=O)c3ccccc3[C@](C)(C(=O)NCc3ccccc3)[C@@H]2c2ccc(CO)cc2)nc1	-0.192
COC(=O)[C@@]1(Cc2ccc(F)cc2)[C@H]2c3cc(C(=O)N4CCCC4)n(C)c3C[C@H]2CN1C(=O)c1ccccc1	-0.296
CC(C)C(=C=CC[C@@H](O)c1cccc(OCCO)c1)C[C@@H](O)c1ccccn1	0.0146
O=C(O)[C@H]1C[C@H]2C(=O)N[C@@H](Cc3ccccc3)C(=O)N2[C@H]1c1cccc(OCCO)c1	1.2
COc1ccc([Si](C)(C)[C@@H]2[C@@H](CC(=O)N3Cc4ccccc4C[C@H]3CO)O[C@]3(C(=O)N(Cc4ccc(N5CCC5=O)cc4)c4ccccc43)[C@H]2C)cc1	1.06
Cc1ccc([C@H]2C(C(=O)O)=C[C@@H](C(C)(C)C)N2S(=O)(=O)c2ccc(C)cc2)cc1	1.17
CN1C(=O)[C@@]2(Cc3ccccc3)N=C(c3ccc(OCCCO)cc3)O[C@H]2c2ccccc21	1.11
COCCCNC(=O)[C@@]1(Sc2ccc(C)cc2)CC(=O)N(C(C)C)[C@@H]1c1ccc(CO)cc1I	-0.665
